15 compounds from PubChem BioAssay (EPA / NIEHS) can be followed below.

Experiment [1] addresses sheep Cyclooxygenase-1 (Cox1), PTGS1 (gene 443551) (UniProt P05979). The experiment in a line: NVS_ENZ_oCOX1: NovaScreen (NVS) Enzymatic Assay for sheep Cyclooxygenase-1 (Cox1) (AID 2283239).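 Further: actives reduce cyclooxygenase activity so potencies are for inhibitors.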 The gist of the method: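 Ovine seminal vesicle extract; absorbance (colorimetric) enzyme read-out at 0.66 h post-dose. Primary: single conc 25 uM, duplicate. Follow-up: concentration series on actives. Activity = signal loss vs DMSO baseline.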

The target in experiment [2] is bovine Dopamine Receptor (DR), Non-selective Binding, DRD1 (gene 281125) (UniProt Q95136). The experiment in a line: NVS_GPCR_bDR_NonSelective: NovaScreen (NVS) G Protein-Coupled Receptor Assay for bovine Dopamine Receptor (DR), Non-selective Binding (AID 2283241). The essentials:
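Filter-based radioligand binding with bovine striatal membrane, incubated 1 h; DMSO as negative baseline. Initial duplicate single-point test at 25 uM preceded concentration series for actives.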

Experiment [3] deals with human Serotonin, 5-Hydroxytryptamine Receptor 2A (5HT2A), HTR2A (gene 3356) (UniProt P28223). The experiment in a line: NVS_GPCR_h5HT2A: NovaScreen (NVS) G Protein-Coupled Receptor Assay for human Serotonin, 5-Hydroxytryptamine Receptor 2A (5HT2A) (AID 2283249). The gist of the method: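 Radioligand displacement on human cortex tissue extract, counted by filtration and scintillation 1.5 h post-dosing. Initial single-concentration screen at 25 uM in duplicate, concentration series in follow-up; DMSO as baseline.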
Chain of human Serotonin, 5-Hydroxytryptamine Receptor 2A (5HT2A), HTR2A (gene 3356) (P28223 whole entry, looked up): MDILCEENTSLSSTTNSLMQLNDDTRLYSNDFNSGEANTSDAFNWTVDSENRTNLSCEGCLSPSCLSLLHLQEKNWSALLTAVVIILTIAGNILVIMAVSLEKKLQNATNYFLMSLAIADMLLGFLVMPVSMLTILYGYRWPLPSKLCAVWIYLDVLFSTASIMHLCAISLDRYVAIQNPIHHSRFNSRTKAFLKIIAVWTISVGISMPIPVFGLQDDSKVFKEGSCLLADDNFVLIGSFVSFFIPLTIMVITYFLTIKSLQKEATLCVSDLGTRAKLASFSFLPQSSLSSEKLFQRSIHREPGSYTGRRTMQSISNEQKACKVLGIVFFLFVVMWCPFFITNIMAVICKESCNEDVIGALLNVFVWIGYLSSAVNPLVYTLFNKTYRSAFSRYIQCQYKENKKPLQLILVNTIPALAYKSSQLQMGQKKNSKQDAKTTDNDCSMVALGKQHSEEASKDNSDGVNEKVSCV

Experiment [4] concerns guinea pig Muscarinic, Peripheral (Mperiperal) Receptor, Non-selective Binding, gene 100379235. The experiment in a line: NVS_GPCR_gMPeripheral_NonSelective: NovaScreen (NVS) G Protein-Coupled Receptor Assay for guinea pig Muscarinic, Peripheral (Mperiperal) Receptor, Non-selective Binding (AID 2283250). The gist of the method: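 Screened in duplicate at 25 uM, hits retested in concentration series to 50 uM max, using bladder membrane radioligand displacement from guinea pig. Filtration and scintillation counting 1 h post-dose, fitted relative to DMSO.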

Experiment [5] addresses human Serotonin, 5-Hydroxytryptamine Receptor 6 (5HT6), HTR6 (gene 3362) (UniProt P50406). The experiment in a line: NVS_GPCR_h5HT6: NovaScreen (NVS) G Protein-Coupled Receptor Assay for human Serotonin, 5-Hydroxytryptamine Receptor 6 (5HT6) (AID 2283253). The gist of the method: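 Filter scintillation counting of radioligand displacement from HEK293-expressed 5HT6, 1 hour post-dose, with loss of signal relative to DMSO. Single 25 uM duplicates first, with concentration series for confirmation.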

Experiment [6] addresses human Adenosine A1 Receptor (AdoRA1), ADORA1 (gene 134) (UniProt P30542). As to the kind of experiment: NVS_GPCR_hAdoRA1: NovaScreen (NVS) G Protein-Coupled Receptor Assay for human Adenosine A1 Receptor (AdoRA1) (AID 2283254). The gist of the method: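 Hum. cortical membranes + radioligand, cmpd 1 h; filtration, scintillation count. Readout = decrease vs DMSO. Primary 25 uM dup; hits → conc. series.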

Experiment [7] has as its target human Serotonin, 5-Hydroxytryptamine Receptor 7 (5HT7), HTR7 (gene 3363) (UniProt P34969). As to the kind of experiment: NVS_GPCR_h5HT7: NovaScreen (NVS) G Protein-Coupled Receptor Assay for human Serotonin, 5-Hydroxytryptamine Receptor 7 (5HT7) (AID 2283255).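 Further: hits reduce specific radioligand binding relative to DMSO.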 The essentials: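 Filter-bound radioactivity counted after 1 h, with loss of specific radioligand binding fitted against DMSO. Membrane protein came from CHO cells expressing human 5HT7. Chemicals were tested first at 25 uM in duplicate, then in concentration series if active.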

Experiment [8] deals with human Adenosine A2a Receptor (AdoRA2a), ADORA2A (gene 135) (UniProt P29274). The experiment in a line: NVS_GPCR_hAdoRA2a: NovaScreen (NVS) G Protein-Coupled Receptor Assay for human Adenosine A2a Receptor (AdoRA2a) (AID 2283256). The gist of the method:
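HEK293-derived receptor preparation, radioligand displacement, 1.5 h, filtration + scintillation read. Loss of bound signal scored vs DMSO. Single-point 25 uM in duplicate first, then concentration-response for actives.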

In experiment [9] the target is human Adrenergic, Alpha 2A Receptor (Adra2A), ADRA2A (gene 150) (UniProt P08913). As to the kind of experiment: NVS_GPCR_hAdra2A: NovaScreen (NVS) G Protein-Coupled Receptor Assay for human Adrenergic, Alpha 2A Receptor (Adra2A) (AID 2283257). The gist of the method:
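Displacement of a specific radioligand from HT29 membrane protein was counted by filter scintillation after 1 h. Compounds were screened in duplicate at 25 uM, and actives were retested in concentration series. Fitting was positive-direction against DMSO.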

In experiment [10] the target is human Adrenergic, Beta 1 Receptor (Adrb1), ADRB1 (gene 153) (UniProt P08588). The experiment in a line: NVS_GPCR_hAdrb1: NovaScreen (NVS) G Protein-Coupled Receptor Assay for human Adrenergic, Beta 1 Receptor (Adrb1) (AID 2283258). The gist of the method:
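Membranes/protein extracted from human neuroepithelioma cells, radioligand competition binding read by filtration and scintillation 2 h post-dose. Single 25 uM duplicate screen, then concentration-response follow-up; DMSO as negative control.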

The target of experiment [11] is human Adrenergic, Alpha 2c Receptor (Adra2C), ADRA2C (gene 152) (UniProt P18825). As to the kind of experiment: NVS_GPCR_hAdra2C: NovaScreen (NVS) G Protein-Coupled Receptor Assay for human Adrenergic, Alpha 2c Receptor (Adra2C) (AID 2283259). The gist of the method:
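Screened first in duplicate at 25 uM, with actives then run as concentration series. Membranes from Sf9 cells were exposed for 1 h, and displacement of radioligand was counted after filtration, using DMSO as baseline.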

Experiment [12] concerns the target rat Constitutive Nitric Oxide Synthase (CNOS), Nos1 (gene 24598) (UniProt P29476). As to the kind of experiment: NVS_ENZ_rCNOS: NovaScreen (NVS) Enzymatic Assay for rat Constitutive Nitric Oxide Synthase (CNOS) (AID 2283236). The gist of the method: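 Single 25 uM duplicate screen, then concentration series to 50 uM for chemicals meeting threshold. Rat brain membrane-derived CNOS activity detected radiometrically by filtration and scintillation counting, 1 h after compound addition; DMSO as baseline.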

Experiment [13] addresses Adenosine receptor A1 (Bos taurus) (UniProt P28190). As to the kind of experiment: NVS_GPCR_bAdoR_NonSelective: NovaScreen (NVS) G Protein-Coupled Receptor Assay for bovine Adenosine Receptor (AdoR), Non-selective Binding (AID 2283244). The essentials: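 Cell-free binding with membranes from bovine striatum: radioligand displaced by test chemical, read after 1 h by filtration and scintillation. Single-point 25 uM duplicate primary, 50 uM top concentration in follow-up curves, DMSO baseline.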

In experiment [14] the target is guinea pig Leukotriene D4 Receptor (LTD4), CYSLTR1 (gene 100135514) (UniProt Q2NNR5). The experiment in a line: NVS_GPCR_gLTD4: NovaScreen (NVS) G Protein-Coupled Receptor Assay for guinea pig Leukotriene D4 Receptor (LTD4) (AID 2283248). The gist of the method:
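Guinea pig lung membrane preparation; bound radioligand measured by filter scintillation after 1 h, loss of signal versus DMSO marking displacement. Compounds tested at 25 uM in duplicate, hits retested to max 50 uM.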

Experiment [15] deals with human Serotonin, 5-Hydroxytryptamine Receptor 5A (5HT5A), HTR5A (gene 3361) (UniProt P47898). As to the kind of experiment: NVS_GPCR_h5HT5A: NovaScreen (NVS) G Protein-Coupled Receptor Assay for human Serotonin, 5-Hydroxytryptamine Receptor 5A (5HT5A) (AID 2283251). The gist of the method:
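Membranes from HEK293 cells, radioligand binding read by filtration and scintillation after 1 h. Single-concentration duplicate testing at 25 uM, then concentration-response for actives; positive-direction fitting relative to DMSO.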

In experiment [16] the target is rat Catechol-O-Methyl Transferase (COMT), Comt (gene 24267) (UniProt P22734). As to the kind of experiment: NVS_ENZ_rCOMT: NovaScreen (NVS) Enzymatic Assay for rat Catechol-O-Methyl Transferase (COMT) (AID 2283235). The essentials: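 Rat dorsal striatum extract served as COMT source; product quantified by HPLC/spectrophotometry, read at 0 h after dosing. Primary single-concentration screen at 25 uM, followed by concentration series to a 50 uM maximum.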
Chain of rat Catechol-O-Methyl Transferase (COMT), Comt (gene 24267) (P22734 whole entry, looked up): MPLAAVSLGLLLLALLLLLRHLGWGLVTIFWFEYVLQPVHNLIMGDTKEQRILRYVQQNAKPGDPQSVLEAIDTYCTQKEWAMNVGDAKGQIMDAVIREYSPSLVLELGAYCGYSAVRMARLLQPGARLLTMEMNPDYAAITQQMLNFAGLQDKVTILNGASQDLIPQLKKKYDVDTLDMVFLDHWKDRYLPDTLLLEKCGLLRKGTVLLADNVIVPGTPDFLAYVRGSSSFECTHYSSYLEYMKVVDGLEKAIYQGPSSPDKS

Experiment [17] has as its system guinea pig Leukotriene B4 Receptor (LTB4), gene 100379538. As to the kind of experiment: NVS_GPCR_gLTB4: NovaScreen (NVS) G Protein-Coupled Receptor Assay for guinea pig Leukotriene B4 Receptor (LTB4) (AID 2283247). The essentials: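 Membranes from guinea pig spleen incubated 2 h with radioligand and compound; bound counts measured by filtration and scintillation. Screened first at 25 uM in duplicate, then actives titrated to a 50 uM top concentration relative to DMSO.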

In experiment [18] the target is guinea pig Opioid, Kappa 1 Receptor (OpiateK), OPRK1 (gene 100135587) (UniProt P41144). As to the kind of experiment: NVS_GPCR_gOpiateK: NovaScreen (NVS) G Protein-Coupled Receptor Assay for guinea pig Opioid, Kappa 1 Receptor (OpiateK) (AID 2283252).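 Further: radioligand displacement from kappa opioid receptor in guinea pig cerebellar membranes; active means reduced radioligand binding relative to DMSO.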 The gist of the method:
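Radioligand competition binding using guinea pig cerebellum membrane fraction; 2 h exposure; filter radiodetection. Single concentration 25 uM (duplicate), follow-up concentration-response for actives.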

Experiment [19] has as its system bovine Histamine 1 Receptor (H1), gene 281231. As to the kind of experiment: NVS_GPCR_bH1: NovaScreen (NVS) G Protein-Coupled Receptor Assay for bovine Histamine 1 Receptor (H1) (AID 2283246). The essentials: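 Hits from a 25 uM duplicate primary screen were retested in concentration series (top 50 uM); binding measured as scintillation-counted displacement of radioligand from bovine cerebellar membranes after 1 h, normalised to DMSO.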

Inconclusive results are not listed. Active and inactive are the calls of the source. How the source made its calls: active means hit-call score of the fitted dose curve at least 0.9, where 1 is the maximum; inconclusive means response in the unintended direction; inactive means score below 0.9.

Chain of human Serotonin, 5-Hydroxytryptamine Receptor 7 (5HT7), HTR7 (gene 3363) (P34969 whole entry, looked up): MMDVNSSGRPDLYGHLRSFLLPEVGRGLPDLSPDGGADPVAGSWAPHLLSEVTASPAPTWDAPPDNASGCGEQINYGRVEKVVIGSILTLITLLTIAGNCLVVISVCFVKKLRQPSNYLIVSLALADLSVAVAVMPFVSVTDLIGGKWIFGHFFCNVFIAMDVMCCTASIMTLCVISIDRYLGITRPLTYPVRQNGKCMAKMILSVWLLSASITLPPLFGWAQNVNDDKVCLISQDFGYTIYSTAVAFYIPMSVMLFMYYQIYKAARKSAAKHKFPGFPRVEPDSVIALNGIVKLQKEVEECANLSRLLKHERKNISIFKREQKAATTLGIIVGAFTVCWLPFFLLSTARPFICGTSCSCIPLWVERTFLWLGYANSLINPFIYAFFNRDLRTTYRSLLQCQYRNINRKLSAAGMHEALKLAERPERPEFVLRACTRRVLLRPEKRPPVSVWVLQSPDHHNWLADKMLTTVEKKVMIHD
Chain of human Adrenergic, Alpha 2A Receptor (Adra2A), ADRA2A (gene 150) (P08913 whole entry, looked up): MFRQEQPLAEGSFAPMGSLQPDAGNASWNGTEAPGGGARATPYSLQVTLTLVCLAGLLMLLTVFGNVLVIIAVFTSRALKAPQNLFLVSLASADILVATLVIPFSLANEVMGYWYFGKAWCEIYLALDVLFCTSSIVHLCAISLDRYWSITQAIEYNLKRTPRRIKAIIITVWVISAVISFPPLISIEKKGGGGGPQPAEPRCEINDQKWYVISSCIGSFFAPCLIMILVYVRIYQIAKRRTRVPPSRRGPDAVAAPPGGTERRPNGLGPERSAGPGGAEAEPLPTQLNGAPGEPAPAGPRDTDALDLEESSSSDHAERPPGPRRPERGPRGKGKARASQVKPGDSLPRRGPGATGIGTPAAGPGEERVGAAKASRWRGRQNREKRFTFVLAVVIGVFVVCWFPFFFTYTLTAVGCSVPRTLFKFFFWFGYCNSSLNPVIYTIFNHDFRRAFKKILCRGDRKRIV
Chain of sheep Cyclooxygenase-1 (Cox1), PTGS1 (gene 443551) (P05979 whole entry, looked up): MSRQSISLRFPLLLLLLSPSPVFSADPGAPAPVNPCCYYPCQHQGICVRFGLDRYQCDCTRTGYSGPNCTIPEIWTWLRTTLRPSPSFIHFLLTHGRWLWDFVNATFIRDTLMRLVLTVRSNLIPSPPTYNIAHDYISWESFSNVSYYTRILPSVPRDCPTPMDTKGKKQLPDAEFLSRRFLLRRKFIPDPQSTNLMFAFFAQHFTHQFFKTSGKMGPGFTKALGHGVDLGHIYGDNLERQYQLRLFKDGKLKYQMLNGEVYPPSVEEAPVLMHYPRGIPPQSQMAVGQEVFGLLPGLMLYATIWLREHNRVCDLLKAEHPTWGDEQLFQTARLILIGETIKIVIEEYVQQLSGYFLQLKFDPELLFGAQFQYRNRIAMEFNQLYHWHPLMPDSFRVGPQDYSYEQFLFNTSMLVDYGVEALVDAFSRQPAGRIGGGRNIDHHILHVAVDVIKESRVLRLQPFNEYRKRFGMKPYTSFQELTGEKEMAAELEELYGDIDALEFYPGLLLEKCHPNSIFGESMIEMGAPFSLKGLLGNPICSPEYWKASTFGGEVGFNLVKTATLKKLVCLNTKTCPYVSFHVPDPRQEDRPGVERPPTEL
Chain of guinea pig Opioid, Kappa 1 Receptor (OpiateK), OPRK1 (gene 100135587) (P41144 whole entry, looked up): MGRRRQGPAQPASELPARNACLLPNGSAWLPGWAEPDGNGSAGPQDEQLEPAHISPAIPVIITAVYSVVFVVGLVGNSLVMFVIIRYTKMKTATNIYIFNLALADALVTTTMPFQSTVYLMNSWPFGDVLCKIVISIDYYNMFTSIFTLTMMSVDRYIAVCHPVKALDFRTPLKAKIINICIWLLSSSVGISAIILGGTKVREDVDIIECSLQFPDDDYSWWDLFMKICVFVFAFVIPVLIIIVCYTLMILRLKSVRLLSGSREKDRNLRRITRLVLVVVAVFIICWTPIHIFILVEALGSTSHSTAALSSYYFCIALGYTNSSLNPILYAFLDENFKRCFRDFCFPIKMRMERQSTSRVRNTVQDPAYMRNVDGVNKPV
Chain of rat Constitutive Nitric Oxide Synthase (CNOS), Nos1 (gene 24598) (P29476 whole entry, looked up): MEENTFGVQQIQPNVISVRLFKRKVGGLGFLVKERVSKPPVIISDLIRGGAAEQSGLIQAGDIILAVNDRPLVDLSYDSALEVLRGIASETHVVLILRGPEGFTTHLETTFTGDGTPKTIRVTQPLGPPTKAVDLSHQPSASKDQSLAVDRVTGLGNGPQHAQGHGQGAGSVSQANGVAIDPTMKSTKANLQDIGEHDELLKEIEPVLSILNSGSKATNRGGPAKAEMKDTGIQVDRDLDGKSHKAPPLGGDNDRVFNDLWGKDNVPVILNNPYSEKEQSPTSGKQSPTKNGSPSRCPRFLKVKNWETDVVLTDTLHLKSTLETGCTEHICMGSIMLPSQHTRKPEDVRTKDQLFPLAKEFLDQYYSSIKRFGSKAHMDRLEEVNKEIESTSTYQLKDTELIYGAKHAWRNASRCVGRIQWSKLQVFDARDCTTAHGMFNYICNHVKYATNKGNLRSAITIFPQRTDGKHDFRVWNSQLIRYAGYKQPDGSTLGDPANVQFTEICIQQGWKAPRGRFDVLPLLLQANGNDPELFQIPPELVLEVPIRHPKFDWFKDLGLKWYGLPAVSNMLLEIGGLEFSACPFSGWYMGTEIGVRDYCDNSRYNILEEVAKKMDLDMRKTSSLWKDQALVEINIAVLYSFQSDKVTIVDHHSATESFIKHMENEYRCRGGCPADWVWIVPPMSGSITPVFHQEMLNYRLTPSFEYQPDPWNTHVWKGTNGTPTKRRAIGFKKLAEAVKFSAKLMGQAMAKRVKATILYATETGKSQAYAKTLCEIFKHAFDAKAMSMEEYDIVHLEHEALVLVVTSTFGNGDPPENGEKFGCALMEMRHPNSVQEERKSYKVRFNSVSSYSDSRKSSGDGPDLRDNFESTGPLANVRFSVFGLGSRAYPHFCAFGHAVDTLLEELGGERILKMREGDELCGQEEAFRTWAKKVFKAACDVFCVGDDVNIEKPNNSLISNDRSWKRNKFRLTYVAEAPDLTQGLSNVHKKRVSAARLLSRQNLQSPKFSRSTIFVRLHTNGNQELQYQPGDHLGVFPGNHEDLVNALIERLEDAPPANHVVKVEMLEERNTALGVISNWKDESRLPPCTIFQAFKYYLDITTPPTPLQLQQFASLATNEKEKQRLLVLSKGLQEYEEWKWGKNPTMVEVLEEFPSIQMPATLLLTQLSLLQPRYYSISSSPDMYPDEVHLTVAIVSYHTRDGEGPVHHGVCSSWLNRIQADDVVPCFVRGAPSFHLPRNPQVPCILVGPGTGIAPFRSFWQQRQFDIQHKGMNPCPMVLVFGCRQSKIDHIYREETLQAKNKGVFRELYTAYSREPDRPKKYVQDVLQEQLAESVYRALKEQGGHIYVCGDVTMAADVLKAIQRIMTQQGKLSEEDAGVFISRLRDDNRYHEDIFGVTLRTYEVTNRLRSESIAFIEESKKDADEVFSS
Chain of human Adrenergic, Alpha 2c Receptor (Adra2C), ADRA2C (gene 152) (P18825 whole entry, looked up): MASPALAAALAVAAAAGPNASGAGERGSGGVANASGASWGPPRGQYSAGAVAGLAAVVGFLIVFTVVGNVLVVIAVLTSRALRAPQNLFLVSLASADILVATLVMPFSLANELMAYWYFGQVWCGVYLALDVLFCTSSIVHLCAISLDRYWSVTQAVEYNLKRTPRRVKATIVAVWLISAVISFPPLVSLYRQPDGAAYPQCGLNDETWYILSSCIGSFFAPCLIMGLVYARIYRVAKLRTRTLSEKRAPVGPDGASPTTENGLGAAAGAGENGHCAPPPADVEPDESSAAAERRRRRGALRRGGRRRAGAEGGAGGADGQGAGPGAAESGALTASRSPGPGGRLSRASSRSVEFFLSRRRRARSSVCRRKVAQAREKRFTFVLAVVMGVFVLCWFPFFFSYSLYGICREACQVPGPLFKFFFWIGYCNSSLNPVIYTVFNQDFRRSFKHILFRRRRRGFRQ
Chain of human Serotonin, 5-Hydroxytryptamine Receptor 6 (5HT6), HTR6 (gene 3362) (P50406 whole entry, looked up): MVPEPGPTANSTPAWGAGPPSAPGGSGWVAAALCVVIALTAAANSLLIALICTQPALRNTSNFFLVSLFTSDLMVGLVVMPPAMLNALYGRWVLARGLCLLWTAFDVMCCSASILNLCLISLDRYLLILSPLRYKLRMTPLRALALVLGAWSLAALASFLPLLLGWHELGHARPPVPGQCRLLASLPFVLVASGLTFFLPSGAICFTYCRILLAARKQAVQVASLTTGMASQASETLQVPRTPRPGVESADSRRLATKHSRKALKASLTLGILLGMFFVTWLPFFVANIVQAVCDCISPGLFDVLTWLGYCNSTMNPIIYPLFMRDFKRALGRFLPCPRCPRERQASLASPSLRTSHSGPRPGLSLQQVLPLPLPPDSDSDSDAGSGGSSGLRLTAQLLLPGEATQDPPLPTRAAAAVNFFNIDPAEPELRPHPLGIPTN

In the case of `CCOC(=O)c1ccc(C2CCC(NC[C@H](O)COc3ccc(O)c(NS(C)(=O)=O)c3)CC2)cc1` (some centres not stated), the AC50 (as a rule, the concentration giving half of the maximal activity seen) is 15.2 µM (active) in experiment [1]; 1.24 µM (active) in experiment [2]; 23.4 µM (active) in experiment [3]; 23.4 µM (active) in experiment [4]; 13 µM (active) in experiment [5]; 6.12 µM (active) in [7]. In addition, the AC50 is 12.1 µM (active) in experiment [8], 31.1 µM (active) in experiment [9], 1.84 µM (active) in experiment [10] and 7.95 µM (active) in experiment [11]. Also, the compound was called inactive in experiment [6].
Turning to `CC[C@H](C)C(=O)O[C@H]1C[C@@H](C)C=C2C=C[C@H](C)[C@H](CC[C@@H]3C[C@@H](O)CC(=O)O3)[C@H]21`, the AC50 in [1] is 34.3 µM (active).
With `CC(C)=CCCC(C)=CC=O`, the result in experiment [12] was inactive.
`CC(C)=CCC/C(C)=C\CO`: in [1], the AC50 is 25 µM (active).
Consider `CC(C)c1cccc(C(C)C)c1N1C(=O)c2ccc(O)cc2C1=O`, for which, in experiment [1], the AC50 is 2.48 µM (active).
In the case of `CC1=CC(=O)CC(C)(C)C1`, the compound was classed as inactive in [12].
For the compound `CC1(C)C(=O)N(Br)C(=O)N1Br`, the AC50 in [12] was 12.2 µM (active); in experiment [3], 25 µM (active).
With `Cc1ccc(C)c(O)c1`, the outcome in experiment [1] and in experiment [13] was inactive.
In the case of `CCc1cc(SCc2sc(-c3ccc(C(F)(F)F)cc3)nc2CN2CCN(c3ccc(OC)cc3)CC2)ccc1OCC(=O)O`, the compound was classed as inactive in experiment [1], in experiment [14] and in experiment [3]. The AC50 is 2.36 µM (active) in experiment [15], 37.3 µM (active) in [5], 4.32 µM (active) in [7] and 2.63 µM (active) in experiment [11].
On to `O=C(OC[C@H]1O[C@@H](OC(=O)c2cc(O)c(O)c(OC(=O)c3cc(O)c(O)c(O)c3)c2)[C@H](OC(=O)c2cc(O)c(O)c(OC(=O)c3cc(O)c(O)c(O)c3)c2)[C@@H](OC(=O)c2cc(O)c(O)c(OC(=O)c3cc(O)c(O)c(O)c3)c2)[C@@H]1OC(=O)c1cc(O)c(O)c(OC(=O)c2cc(O)c(O)c(O)c2)c1)c1cc(O)c(O)c(OC(=O)c2cc(O)c(O)c(O)c2)c1`, for which the AC50 in experiment [16] was 0.371 µM (active); in [1], 4.31 µM (active). Besides, the compound was called inactive in experiment [17] and in experiment [11].
Regarding `Cc1c(-c2cccnc2)c2ccccc2n1CCCCC(=O)O`, in [18], the AC50 is 14.7 µM (active).
As for `CC(=O)OCCC(C)C`, in [7], the result was inactive.
Regarding `On1ccccc1=S`, the AC50 in experiment [18] is 10.4 µM (active).
As for `CC[C@H]1CC[C@H](NCc2cc3c(cc2OC)[C@H]2C[C@H]2C(=O)N3C)[C@H](c2ccccc2)N1`, the AC50 was 9.49 µM (active) in experiment [3]; 1.05 µM (active) in experiment [4]; 2.02 µM (active) in experiment [18]; 13.6 µM (active) in [6]; 20.4 µM (active) in experiment [7]; 4.96 µM (active) in [9].
For the compound `CCCN(C1CCN(C(=O)C2CCNCC2)CC1)[C@@H]1CCc2ccc(OC)cc2C1`, the AC50 is 8.91 µM (active) in experiment [2]; 11.6 µM (active) in experiment [19]; 9.93 µM (active) in experiment [17]; 0.00229 µM (active) in [4]; 7.41 µM (active) in experiment [18]; 9.11 µM (active) in experiment [7]. The AC50 in [9] is 17.4 µM (active).
